Screening results: PubChem BioAssay, National Center for Advancing Translational Sciences (NCATS)
Gal4-VP16 FLuc: VP16 counterscreen qHTS for inhibitors of ROR gamma transcriptional activity; Drosophila S2 Gal4-VP16 UAS-luciferase, luminescence, 20 h; Potency, µM (series often up to 53.6 µM), for inactives: at the highest dose activity, negative = inhibition, most hits filed as inhibitors; 3.5% of 310,000 active; AID 2546, 2010;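 further: Gal4-VP16 expression switched on by copper sulfate through the metallothionein promoter; nearly all actives have a fitted effect of over 50% in size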
KinaseGlo FLuc: Counterscreen for Luciferase (Kinase-Glo TM) Inhibition; Potency, µM (highest dose often 38.3 µM), without a hit: top-dose activity change, negative = inhibition, most hits filed as inhibitors; 0.28% of 200,000 active; Kinase-Glo luciferase, ATP luminescence, 8 min; Luciferin 4-monooxygenase (Photuris pensylvanica), Q27757; AID 1379, 2008; further: nearly all actives have a fitted effect of over 60% in size
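Recombinant Kinase-Glo luciferase, 10 uM ATP (linear range), luciferin; imidazole pH 7.2 / KCl / MgCl2 / Tween / BSA buffer; 8 min RT; luminescence.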
RORgamma inh: qHTS for inhibitors of ROR gamma transcriptional activity | Nuclear receptor ROR-gamma (Mus musculus), P51450 | Potency, µM (titrated, usually from 53.6 µM), for the others: top-dose activity change, negative = inhibition, usual class: inhibitors | 5.4% of 310,000 active | Drosophila S2 Gal4-RORgamma UAS-luciferase reporter, 20 h; further: nearly all actives have a fitted effect of over 60% in size
Target sequence (P51450 whole entry, looked up, the tested form may be a part): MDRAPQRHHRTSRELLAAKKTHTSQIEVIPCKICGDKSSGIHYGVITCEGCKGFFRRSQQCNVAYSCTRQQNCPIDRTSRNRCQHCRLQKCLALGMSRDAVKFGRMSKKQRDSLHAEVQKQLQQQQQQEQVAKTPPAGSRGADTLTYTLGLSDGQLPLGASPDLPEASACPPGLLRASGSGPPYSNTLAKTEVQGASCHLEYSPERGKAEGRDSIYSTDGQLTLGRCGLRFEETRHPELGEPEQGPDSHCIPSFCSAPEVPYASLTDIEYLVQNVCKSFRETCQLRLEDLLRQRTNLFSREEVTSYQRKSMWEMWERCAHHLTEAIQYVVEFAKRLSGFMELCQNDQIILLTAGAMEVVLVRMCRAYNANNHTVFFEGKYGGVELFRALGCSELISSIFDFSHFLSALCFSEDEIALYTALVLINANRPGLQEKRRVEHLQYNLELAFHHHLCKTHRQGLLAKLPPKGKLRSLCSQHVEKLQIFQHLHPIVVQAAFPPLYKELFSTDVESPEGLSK
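Schneider cells (Drosophila), stable Gal4 DBD–ROR gamma + UAS-luc; 1 hr cmpd preincubation; Cu2+ induction 700 uM final; 20 hr ambient; luminescence.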
An asterisk follows results filed as active; ? = inconclusive; . = no result given; [ ] = another dose, or the depositor's remark. Only some compounds are listed: those with a hit (about 6.4% of all), similar ones and a draw of the others. The call rests on the fitted dose curve; in most records, active means well fitted curve in the direction sought with a large enough effect; inconclusive means small, poorly fitted or top-dose-only effect, or another doubt; inactive means no such curve, though single readings can be large; an effect the other way counts as inactive or inconclusive. On the % scale 0 is the no-effect control and ±100 the full control effect; potency means the concentration at half of the fitted maximal effect.

SMILES | Gal4-VP16 FLuc | KinaseGlo FLuc | RORgamma inh
O=C(O)CO.[NH2-].[NH2-].[Pt+2] | -2.0% | . | 1.1%
Cc1ccc(-c2cc(-c3ccccc3Cl)[nH]n2)c(O)c1 | ? | 7.1% | ?
CCOc1ccc(OCC)c(S(=O)(=O)n2cnc(C)c2)c1 | -5.3% | . | 1.2%
COc1ccc2c(c1)O[C@H](c1ccc3c(c1)OCO3)[C@@H](OC(=O)Nc1ccc(OC(F)F)cc1)C2=O | -19.7% | 0.4% | 4.6%
CCc1c(C)[nH]c2ccc(OC)cc2c1=S | -7.4% | 1.4% | 1.9%
Cc1ccc(Cn2c(C(=O)NCCCN3CCOCC3)cc3sccc32)cc1 | -11.5% | -1.6% | -12.1%
O=C(NCC1CCCO1)c1csc(Nc2cccc3ccccc23)n1 (stereo not drawn) | -9.8% | 12.6µM* | 11.2µM*
O=[N+]([O-])c1ccc2[nH]c(O)c(N=NC(=S)Nc3cccnc3)c2c1 | -1.0% | . | 0.3%
CC(Oc1ccc(Cl)cc1)C(=O)N(C)CC(=O)Nc1ccc(N2CCOCC2)cc1 (stereo not drawn) | -4.6% | . | 11.4%
N#Cc1cccc(-c2cc(NCc3cccs3)ncn2)c1 | -6.6% | -5.3% | ?
O=C(CNC(=S)NC(=O)c1ccc(Br)o1)c1ccccc1 | ? | -2.5% | 12.6µM*
CCN(CC)S(=O)(=O)c1cccc(NC(=O)C(=O)c2c(-c3ccccc3)cc3ccccn23)c1 | -1.4% | -0.8% | 7.94µM*
Cc1nn(C(=O)Cn2cc([N+](=O)[O-])cn2)c(C)c1Cl | 0.4% | 3.9% | 9.9%
Cc1cc(C(=O)Nc2nc3ccc(S(C)(=O)=O)cc3s2)c(C)o1 | ? | ? | 1.12µM*
CC1(C)CC(C)(c2ccc(O)cc2O)N(c2ccc3ccccc3c2)C(=S)N1 (stereo not drawn) | ? | 0.2% | 7.94µM*
O=C(c1ccco1)N1CCC2(CCCN(c3ccncc3)C2)CC1 | 2.3% | -1.5% | -12.0%
COC(=O)c1ccc2c(=O)n(CCCCCC(=O)O)c(=O)[nH]c2c1 | 15.8µM* | 3.4% | 10µM*
COc1ccccc1NC(=O)Cc1noc(CSc2nnc(C)n2C)n1 | 11.2% | -2.1% | 23.2%
COCCn1c(=S)[nH]c2cc(C(=O)N3CC(C)CC(C)C3)ccc2c1=O (stereo not drawn) | ? | . | 11.2µM*
O=C(N/N=C/c1ccc(Br)s1)c1c[nH]c2ccccc12 | ? | -0.7% | ?
CCN(CC)CCCn1c(=S)[nH]c2cc(Cl)ccc2c1=O | -21.6% | 6.8% | 10µM*
COCC(=O)N1CCC2(CC1)CCN(c1ncccn1)CC2 | -0.9% | -0.1% | -1.1%
O=C(CCCOc1ccc(Br)cc1)NCCc1ccc(OC(F)F)cc1 | -1.9% | . | 27.2%
CC(=O)c1ccc(N2CCN(C(=O)Cn3cnc(S(=O)(=O)N4CCCCC4)c3)CC2)cc1 | 7.1% | . | -13.1%
O=C(NCc1ccccc1)c1ccco1 | -8.9% | -0.5% | -1.9%
SMILES | Gal4-VP16 FLuc | KinaseGlo FLuc | RORgamma inh
COc1ccc(CCNC(=O)C/C(C)=N/NC(=O)c2ccc(Cl)cc2Cl)cc1OC | 3.8% | . | 0.0%
C=CCOC(=O)N[C@H](/C(C(=O)OC)=C(\C)NCc1ccccc1)c1ccc(Br)cc1 | -0.9% | -8.4% | 1.0%
CS(=O)(=O)c1ccc(C(=O)OCC(=O)NC(=O)C2CCCCC2)cc1[N+](=O)[O-] | ? | -0.9% | 11.2µM*
O=C(Nc1ccc2c(c1)OCCO2)c1ccccn1 | 14.1µM* | 12.6µM* | 7.08µM*
Cc1nnc(SCc2cnc(-c3ccc(C(C)C)cc3)s2)n1C | 11.2µM* | -1.6% | 10µM*
O=c1[nH][nH]c(-c2ccccc2O)c1C(C[N+](=O)[O-])c1ccc(Br)cc1 (stereo not drawn) | ? | 0.8% | ?
Oc1ccc(/C=N/n2cc(-c3ccccc3)[nH]c2=S)cc1 | 0.0% | 1.0% | 7.94µM*
O=C(CCCc1nc(-c2ccccc2Cl)no1)NC1CCCC1 | ? | . | 8.91µM*
CCCN1C(=O)CC(c2ccco2)Sc2ccccc21 (stereo not drawn) | ? | 2.7% | 15.8µM*
O=Cc1s/c(=N\S(=O)(=O)c2ccccc2)n(CCCCl)c1Cl | ? | -2.3% | 5.01µM*
O/N=C/c1ccnc(SCc2ccc(Cl)cc2)n1 | -8.1% | . | 20.2%
